Data from PubChem BioAssay (NCI).
This is part of a sample that, as a whole, favours compounds with a hit. Of some 83,000 tested, about 20% had one in any assay.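 Negative percent growth values reflect cell death: -40 means 40% of the cells present at the start died, and -100 means all died.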 Active and inactive are the calls of the source. Rule for the calls: active = growth percent below 10; inactive = the rest.

test system: HL-60(TB) leukemia; assay: NCI-60 one-dose screen, 48 h (100 = growth as untreated, 0 = no growth, -100 = all killed); settings: 10 µM unless noted

SMILES | growth
O=C(COCc1c(-c2ccccc2)no[n+]1[O-])Nc1ccc(C(=O)/C=C/c2ccc3c(c2)OCO3)cc1 | 88.7% (inactive)
CC(C)(N)CO[C@H]1C[C@H]2CC[C@@]1(C)C2(C)C | 111% (inactive)
CN(C)CCS(=O)(=O)Nc1cc(-c2ccc3ncc(C#N)c(Nc4ccc(F)c(Cl)c4)c3c2)cnc1Cl | -28.4% (active)
CC(=O)NC(O)C(Cl)Cl (configuration not stated) | 105% (inactive)
Cc1c(Cl)cccc1NC(=S)NC(=O)c1ccccc1 | 92.9% (inactive)
Oc1ccccc1N=Cc1c(O)ccc2ccccc12 | 8.97% (active)
O=C(O)Cc1ccc(Cl)cc1 | 22.4% (inactive)
C=C1CCC2C3(C)COC(c4cccc(Cl)c4)OC3CCC2(C)C1/C=C/C1=CCOC1=O (configuration not stated) | 33.7% (inactive)
CCN1CCN(C(=O)[C@]23CC[C@@H](C)[C@H](C)[C@H]2C2=CC[C@@H]4[C@@]5(C)C/C(=C/c6cccc(OC)c6OC)C(=O)C(C)(C)[C@@H]5CC[C@@]4(C)[C@]2(C)CC3)CC1 | 2.97% (active)
CC(C)CCNCC(C)(C)O | 99.3% (inactive)
COc1cc(NC(N)=NCCC(C)(C)Oc2ccc(C(F)(F)F)cc2)ncc1C#N | -51.1% (active)
CC(=O)N(Cc1ccccc1)c1nc2ccc(O)c(CN(C)C)c2s1 | 105% (inactive)
Cc1cccc2nc3c(n12)C(=O)C(=O)c1ccccc1-3 | 77.4% (inactive)
O=C(c1cccc(Br)c1)N1CCN(c2ccnc3cc(Cl)ccc23)CC1 | 92.6% (inactive)
CCCCCOC(=O)c1cccc(NC(=O)CN(CC)CC)c1 | 101% (inactive)
O=C(Nc1ccncc1)C(=O)c1cn(S(=O)(=O)c2ccc(Cl)cc2)c2ccccc12 | 18.3% (inactive)
O=C(O)c1ccc(Cl)cc1Nc1ccc(F)cc1 | 90.2% (inactive)
Cc1ccc(-n2c3c(c(-c4ccccc4)c2-c2ccccc2)C2=NCCN2C=N3)cc1 | 98.5% (inactive)
COc1ccc(C(=O)Nn2c(NCC(=O)N3c4ccccc4Sc4ccccc43)nnc2-c2ccc(O)cc2)cc1 | 94.3% (inactive)
COC(=O)CCCCN=Cc1c(O)c(O)c(C(C)C)c2cc(C)c(-c3c(C)cc4c(C(C)C)c(O)c(O)c(C=NCCCCC(=O)OC)c4c3O)c(O)c12 | 10.9% (inactive)
CN(C)Cc1ccc(NC(=O)c2cncc(C#Cc3cnc(N)c4ncccc34)c2)cc1C(F)(F)F | 31.1% (inactive)
COc1ccccc1NC(=O)C1CC(c2ccc(F)cc2)=NO1 (configuration not stated) | 103% (inactive)
COc1ccc(-c2nn(-c3ccc(NC(=O)c4ccc(Cl)c(C(F)(F)F)c4)cc3)cc2-c2ccncc2)cc1Cl | 2.89% (active)
COc1cc(/C=C/C(=O)c2ccc(NC(=O)CSc3nnc(-c4cc(-c5ccccc5)nc5ccccc45)n3-c3ccccc3)cc2)cc(OC)c1OC | 84.9% (inactive)
COc1ccc(Nc2ncc(I)c(NCCCNC(=O)C3CCC3)n2)cc1 | -37.6% (active)
Cc1cc2nc(CC(=O)c3ccncc3)c(=O)[nH]c2cc1C | 89.8% (inactive)
Cc1ccccc1/C=C/C(=O)c1cccc(OCCCCOc2cccc(C(=O)/C=C/c3ccccc3C)c2)c1 | 81.8% (inactive)
